# Shown are actives, neighbours in structure and some others; about 13% of the full set was active somewhere.
# USP30 inh = inhibitors of human USP30 deubiquitinase; 5.3% of 47,000 active; inhibition, % at 25 µM; purified USP30, Ub-rhodamine cleavage fluorescence
# USP8 block = human USP8 deubiquitinase inhibition; P40818; purified USP8, Ub-rhodamine cleavage fluorescence, 30 min; inhibition, % at 20 µM; 4.2% of 47,000 active; AID 1645853
# Target sequence (P40818 whole entry, looked up): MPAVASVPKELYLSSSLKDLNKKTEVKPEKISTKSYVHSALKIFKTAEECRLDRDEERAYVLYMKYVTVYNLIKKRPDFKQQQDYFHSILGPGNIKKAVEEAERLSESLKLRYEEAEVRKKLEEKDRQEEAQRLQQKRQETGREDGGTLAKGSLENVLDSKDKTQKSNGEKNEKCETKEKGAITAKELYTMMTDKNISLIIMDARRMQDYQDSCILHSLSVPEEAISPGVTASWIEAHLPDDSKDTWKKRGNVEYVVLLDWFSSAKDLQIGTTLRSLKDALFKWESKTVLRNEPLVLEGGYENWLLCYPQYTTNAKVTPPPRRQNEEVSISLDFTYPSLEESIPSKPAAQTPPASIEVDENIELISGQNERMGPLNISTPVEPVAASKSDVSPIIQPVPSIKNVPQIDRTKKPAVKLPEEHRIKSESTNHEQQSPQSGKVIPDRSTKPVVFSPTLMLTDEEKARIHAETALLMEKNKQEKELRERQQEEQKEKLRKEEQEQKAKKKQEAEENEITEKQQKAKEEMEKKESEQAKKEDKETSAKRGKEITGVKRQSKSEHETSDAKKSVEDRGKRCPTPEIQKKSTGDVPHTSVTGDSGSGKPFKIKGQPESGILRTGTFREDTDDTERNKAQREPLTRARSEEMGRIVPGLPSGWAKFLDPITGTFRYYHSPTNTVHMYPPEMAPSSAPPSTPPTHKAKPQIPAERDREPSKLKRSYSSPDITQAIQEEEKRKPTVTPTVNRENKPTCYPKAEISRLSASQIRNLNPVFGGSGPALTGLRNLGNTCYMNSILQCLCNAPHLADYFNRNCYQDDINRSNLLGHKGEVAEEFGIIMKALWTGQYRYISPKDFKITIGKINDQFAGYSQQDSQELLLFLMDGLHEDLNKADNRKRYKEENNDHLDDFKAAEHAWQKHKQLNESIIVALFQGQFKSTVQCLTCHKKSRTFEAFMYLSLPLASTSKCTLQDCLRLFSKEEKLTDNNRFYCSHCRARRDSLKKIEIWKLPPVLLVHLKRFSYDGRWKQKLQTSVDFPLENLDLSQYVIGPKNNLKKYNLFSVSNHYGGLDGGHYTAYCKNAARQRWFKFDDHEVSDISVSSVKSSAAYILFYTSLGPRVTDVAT
# USP28 block = human USP28 deubiquitinase inhibition; Q96RU2; purified USP28, Ub-rhodamine cleavage fluorescence, 30 min; inhibition, % at 25 µM; 3% of 47,000 active
# USP17 block = blocks human USP17 ubiquitin-rhodamine cleavage; AID 1645855; inhibition, % at 50 µM; 6.5% of 47,000 active; A8MUK1; purified USP17, Ub-rhodamine cleavage fluorescence, 3 h
# Numbers without * were called inactive; . = no result given. No stated cut-off is given here; in the data, active means inhibition above about 30%; inactive means the rest.
SMILES,USP30 inh,USP8 block,USP28 block,USP17 block
Cc1cc(NC(=O)CN2CCCN(S(=O)(=O)c3ccc(F)cc3)CC2)ccc1Br,38*,-6,18,35*
COC(=O)c1cc2cc(NC(=O)c3cccc(Cl)c3)ccc2s1,36*,7,-8,26
Cc1cccc(Nc2ccc(NCCNC(=O)Nc3ccccc3F)nn2)n1,.,-1,.,29
CC(C)(C)c1nn(-c2ccc(Cl)cc2)c2[nH]c(=O)c(CNCc3ccco3)cc12,-334,66*,-81,-58
COc1cc2c(cc1OC)N=CCC2,.,2,.,13
COc1cccc(NC(=O)NC2CCN(c3ccccc3)C2=O)c1 (configuration not stated),15,1,6,9
O=C(COc1ccc2c(c1)OCO2)Nc1ccc(N2CCOCC2)cc1,-32,-96,9,-4
O=C(Nc1ccc(F)cc1F)NC1CCN(c2ccccc2)C1=O (configuration not stated),5,14,45*,73*
CC(=O)N1CCC(c2ccnc(Nc3cc(C(F)(F)F)ccn3)n2)C1 (configuration not stated),27,18,9,9
CCN1CCC2(CC1)OC(=O)C(C)=C2C(=O)NCc1ccc(Cl)cc1,11,7,5,2
Cc1c(-c2nnc(-c3ccccc3Cl)o2)nnn1-c1ccccc1,81*,19,35*,3
Cc1ccc(C)c(CN2C(=O)c3ccccc3S(=O)c3ccc(C(=O)N4CCN(c5ccccn5)CC4)cc32)c1 (configuration not stated),39*,30,24,18
COc1cc(C)c(NC(=O)c2cc(-c3ccccc3)c(N3CCOCC3)s2)cc1OC,-10,-9,19,59*
COc1ccc(NC(=O)c2ccc(CN(c3ccc(C)c(C)c3)S(C)(=O)=O)cc2)cc1,-58,-8,0,9
O=C(NCc1ccccc1Cl)c1csnn1,1,1,2,-30
Cc1ccc(C(=O)Nc2ccc(S(=O)(=O)N3CCCC3)cc2)cc1Br,45*,1,78*,15
Cc1cn2nnc(C(=O)Nc3ccc(OC(F)(F)F)cc3)c2c(=O)[nH]1,54*,54*,26,51*
Cc1nc2cccnc2n1C1CCN(C(=O)Nc2ccccc2)C1 (configuration not stated),-101,-14,-27,-27
O=C(CCc1nnc2n(Cc3ccccc3)c(=O)c3ccccc3n12)N1CCC(Cc2ccccc2)CC1,38*,17,22,14
O=C1CCN(C(=O)c2ccc(C(=O)c3ccccc3)cc2)CC1,20,3,3,13
Cc1ccccc1-n1ncc(C(=O)Nc2cccc(C#N)c2)c1C1CC1,0,-24,42*,0
CC(O)/C=C/C1OC(=O)CC1Nc1ccc(C(=O)O)cc1 (configuration not stated),-48,-4,-9,-16
Cc1ccc(-c2c(NC(=O)C3CCCCC3)n(C)c3ccccc3c2=O)cc1,13,0,-3,-3
O=C(Cc1ccc(-n2c(=O)c3ccccc3n(Cc3cc(=O)n4ccccc4n3)c2=O)cc1)NCCc1ccccc1,-152,49*,6,14
Cc1ccc2c(c1)CCCN2C(=O)c1cn(-c2ccccc2)nc1-c1ccc(C)o1,-49,9,3,-29
SMILES,USP30 inh,USP8 block,USP28 block,USP17 block
Cc1c(C)c2ccc(OCC(=O)NCc3ccncc3)c(C)c2oc1=O,81*,7,22,46*
O=C(Cc1ccccc1)c1ccc(Br)s1,9,17,35*,25
CC1CCN(C(=O)c2cnn(-c3ccc(Cl)cc3)c2C2CCNCC2)CC1,1,-70,-1,-8
O=C(CSc1nnc(Cc2ccccc2)n1C1CCCCC1)Nc1ccccc1Cl,20,6,14,4
Cc1sc(NC(=O)CN2CCCCC2)nc1-c1ccc2c(c1)CCN2C(=O)c1cccc(F)c1,0,-17,0,36*
CCOc1ccccc1NC(=O)c1cc(S(=O)(=O)N2CCCCC2)ccc1F,29,16,28,29
CC(C)Cn1c(=O)c2sccc2n2c(CCC(=O)NCCc3ccccc3)nnc12,-6,1,-4,-2
O=C(NC1CC1)c1ccc2onc(-c3coc(-c4ccccc4)n3)c2c1,38*,0,5,24
COC(=O)c1sc2ccccc2c1NC(=O)c1ccc(Br)s1,19,0,14,70*
COc1ccc(-n2cc(-c3ccccc3)c3c(NC4CC4)ncnc32)cc1,4,3,7,5
Cc1nc(N2CCCC2)c2sc3nc4c(cc3c2n1)COC(C)(C)C4,8,-11,2,-4
Cc1ccc(CCNC(=O)c2cc(Nc3ccccc3C)nc3ccccc23)cc1,-10,-3,3,-5
COc1cc(-c2nc3sc4c(c3c(=O)[nH]2)CCCC4)cc(OC)c1O,-183,-48,-24,2
CC(=O)Nc1ccc(NC(=O)Nc2ccc(F)cc2)cc1,30*,2,19,34*
O=C(O[C@@H]1C[C@H]2C(=O)N[C@H](Cc3ccccc3)C(=O)N2C1)c1ccccc1,11,10,3,8
CCOC(=O)Cn1c(=O)n(Cc2ccc3c(c2)OCO3)c(=O)c2ccc(C(=O)NC3CCCCC3)cc21,25,9,11,29
O=C(NCc1ccc(F)cc1)c1ccc(N2CCCC2)nn1,1,-1,14,33*
COc1cccc2c1C(=O)c1ccc3c(c1C2=O)C(=O)CC(C)(O)C3 (configuration not stated),22,27,0,62*
CCC(=O)Nc1ccccc1-c1nc2ccccc2n(CC(=O)Nc2cc(OC)ccc2OC)c1=O,85*,11,40*,45*
Cc1cccc(O)c1C(=O)OC(C)c1cccc2nc3c(C(=O)O)cc4c(c3nc12)C(C)c1cccc2c1N4c1cccc(C(=O)O)c1N2 (configuration not stated),101*,95*,100*,100*
COc1ccccc1CNC(=O)c1ccccc1OCc1ccc(F)cc1,38*,23,29,27
Cc1ccc(CC(=O)N2CCN(C(=O)c3cc(-c4cccnc4)n[nH]3)CC2)cc1,23,16,10,12
O=C(O)c1cccc2[nH]c(-c3ccc(O)cc3)nc12,22,41*,11,18
CN(C)C(=O)N1Cc2ccccc2OC2(CCN(C(=O)Cc3cnc[nH]3)CC2)C1,7,-171,-3,-15
O=C(Cn1c(=O)n(CCCC(=O)NC2CCCC2)c(=O)c2cc(Cl)ccc21)Nc1cccc(F)c1,37*,10,-1,3
Cc1cc(C(=O)COC(=O)c2cc(=O)[nH]c3ccccc23)c(C)n1CC1COc2ccccc2O1 (configuration not stated),-291,-7,-22,-3
O=C(COc1ccc(Cl)cc1)Nc1noc(-c2cccs2)n1,44*,85*,31*,48*
O=c1cc(-c2cncc(Br)c2)nc(-c2ccccc2)[nH]1,30*,34*,6,.
c1ccc(-c2cc3c(NCC4CCCO4)ncnc3s2)cc1 (configuration not stated),-4,21,0,-2
COc1ccc(/C=C/C(=O)Nc2nc3n(n2)C(c2ccccc2)CC(=O)N3)cc1OC (configuration not stated),24,79*,13,26

# Screens as filed in PubChem BioAssay.
